# ERb SRC1 inh = blocks coactivator binding to human estrogen receptor beta; TR-FRET ER-beta LBD / SRC1-Cy5 peptide binding; receptor agonist-loaded with 1 µM estradiol; 86,000 compounds, 1.3% hits; Q92731; inhibition, % at 25.6 µM; AID 633;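 active = compounds whose percent inhibition of the receptor-coactivator binding signal exceeds about 50% in the single-dose screen, limit read from the data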;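 note: 0% = receptor plus peptide wells without compound and 100% = peptide-only wells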
# ERa coact inh = blocks coactivator binding to human estrogen receptor alpha; AID 629; inhibition, % at 25.6 µM; TR-FRET ER-alpha LBD / SRC-1 peptide, estradiol-bound; 86,000 compounds, 1.7% hits; P03372; in the data active = inhibition above about 50%;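 note: 0% = receptor plus peptide control and 100% = peptide only without receptor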
# ERa SRC1 pot = ER-alpha (human) coactivator binding potentiation; 86,000 compounds, 1.3% hits; coactivator binding (% of control), % at 25.6 µM; P03372; AID 639; TR-FRET ERalpha-LBD/SRC-Cy5 coactivator binding, 2 h; 100 = basal binding, no effect; in the data active = activity above about 200%;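 note: binding measured in presence of low estradiol as agonist stimulus; 0% = peptide alone without receptor and 100% = receptor with peptide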
# FAK inh = blocks human focal adhesion kinase activity | Q05397 | inhibition, %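 (tested at 7 µM)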 | biochemical FAK kinase activity assay | 97,000 compounds, 0.84% hits;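 note: 0% = DMSO and 100% = reference compound high control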
# Target sequence (Q05397 whole entry, looked up): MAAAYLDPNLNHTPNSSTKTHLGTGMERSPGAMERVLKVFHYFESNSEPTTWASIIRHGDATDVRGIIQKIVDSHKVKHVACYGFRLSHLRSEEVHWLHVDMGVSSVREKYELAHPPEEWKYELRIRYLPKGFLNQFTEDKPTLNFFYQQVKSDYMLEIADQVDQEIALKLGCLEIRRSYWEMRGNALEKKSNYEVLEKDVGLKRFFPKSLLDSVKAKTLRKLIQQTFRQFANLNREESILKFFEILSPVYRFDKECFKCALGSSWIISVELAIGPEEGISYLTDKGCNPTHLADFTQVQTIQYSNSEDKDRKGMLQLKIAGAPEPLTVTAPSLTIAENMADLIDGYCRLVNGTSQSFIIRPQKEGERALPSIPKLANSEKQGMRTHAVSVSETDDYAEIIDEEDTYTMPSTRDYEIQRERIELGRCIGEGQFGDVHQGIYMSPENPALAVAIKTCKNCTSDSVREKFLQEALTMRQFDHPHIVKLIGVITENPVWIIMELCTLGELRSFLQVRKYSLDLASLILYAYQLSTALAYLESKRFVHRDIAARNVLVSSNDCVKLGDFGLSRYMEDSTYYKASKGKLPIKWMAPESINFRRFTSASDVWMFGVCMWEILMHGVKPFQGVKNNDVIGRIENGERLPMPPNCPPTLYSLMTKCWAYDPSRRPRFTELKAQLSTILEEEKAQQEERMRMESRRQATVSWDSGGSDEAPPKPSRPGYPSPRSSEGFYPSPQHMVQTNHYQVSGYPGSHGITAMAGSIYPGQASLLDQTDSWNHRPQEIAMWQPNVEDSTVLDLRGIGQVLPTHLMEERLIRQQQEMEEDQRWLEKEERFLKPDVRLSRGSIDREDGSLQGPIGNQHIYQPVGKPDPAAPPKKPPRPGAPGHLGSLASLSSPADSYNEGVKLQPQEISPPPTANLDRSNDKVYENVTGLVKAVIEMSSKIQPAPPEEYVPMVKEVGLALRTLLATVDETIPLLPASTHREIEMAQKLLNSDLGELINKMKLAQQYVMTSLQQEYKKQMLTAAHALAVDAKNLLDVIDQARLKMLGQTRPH
# FAK inh conf = FAK (human) inhibition confirmed; shares compounds with FAK inh; FAK kinase biochemical inhibition assay; inhibition, % at 7 µM; 750 compounds, 28% hits; AID 794
# * hit, by the source's call; nt = no result shown; [ ] = dose if it differs, or a comment. The list is not random: actives were taken first. Their share in the collection is about 3.2%. Cut-off read from the data, not from the text of the source, unless noted: active = inhibition above about 19%; inactive = the rest.
SMILES,ERb SRC1 inh,ERa coact inh,ERa SRC1 pot,FAK inh,FAK inh conf
CN(CCO)c1nc(N)c2c(N)nc3c(c2c1C#N)CC(=O)N3C1CCCC1,34.3,23.5,56.9,35.2*,-0.2
O=Cc1cn(-c2ccccc2)nc1-c1cc2cc(O)ccc2oc1=O,nt,nt,nt,29.9*,13.8
NC(=O)NCc1ccc(Cl)cc1,nt,nt,nt,-4.5,nt
COCCOC(=O)c1c(C)nc(SCC(=O)Nc2ccc(OC)cc2)c(C#N)c1-c1ccco1,-2.2,3.2,111.2,0.3,nt
O=C(Nc1ccc(Cl)c(Cl)c1)N1CCSC1c1ccco1 (configuration not stated),1.4,1.5,100.1,25.9*,16.9
O=c1cc(CSc2nnc(-c3cccs3)n2Cc2ccccc2)nc2sc3ccccc3n12,64.8*,75.4*[fluorescence artefact?],96.2,31.0*,4.0
O=C(COc1ncnc2scc(-c3ccc(F)cc3)c12)NCc1ccco1,1.6,-1.1,93.3,-1.8,nt
COc1ccc(-n2nnnc2SCC(=O)Nc2nc3c(s2)CCCC3)cc1,-9.9,-3.5,101.1,23.8*,5.8
O=C(/C=C/c1ncc(C(F)(F)F)cc1Cl)OCc1ccccc1,nt,nt,nt,-0.2,nt
O=C(OCCCCN1C(=O)c2ccccc2C1=O)c1n[nH]c2ccccc12,2.1,2.7,81.6,7.2,nt
O=C(c1cc2sccc2n1Cc1ccccc1)N1CCCc2ccccc21,-3.4,-7.4,126.7,1.4,nt
COC(=O)c1c(C)oc2ccc(NS(=O)(=O)c3cccs3)cc12,1.1,10.6,83.3,23.6*,12.3
COc1ccc(OCCn2cc(/C(N)=N/O)c3ccccc32)cc1,-7.2,-12.3,117.6,-4.1,nt
CCCCN1C2CCCC1CC(NC(=O)N(C(C)C)C(C)C)C2 (configuration not stated),-11.3,-2.6,108.3,-1.1,nt
CC1CCCN(CC(=O)Nc2ccc(S(=O)(=O)NC3CCCCC3)cc2)C1 (configuration not stated),-4.9,6.2,126.9,0.9,nt
CCN(CC)c1nc(N)c2c(N)nc3c(c2c1C#N)CC(c1ccccc1)O3 (configuration not stated),-1.6,-5.2,80.0,1.2,nt
CCNC(=O)CC1C(=O)N(c2ccccc2)C(=O)N1CCc1ccc(OC)cc1 (configuration not stated),-12.0,-15.5,161.7,-4.2,nt
N#Cc1cccc(NC(=O)c2ccccc2C(=O)O)c1,-1.9,-0.5,119.1,21.6*,13.0
COCCOc1cc(-n2ccnc2SC)c(Cl)cc1Cl,nt,nt,nt,1.9,nt
CCOC(=O)c1ccc(NC(=O)NS(=O)(=O)c2ccc(C)cc2)cc1,-5.8,-10.8,96.2,-1.4,nt
CCOc1ccc(NC(=O)Nc2cccs2)cc1,-2.1,4.2,94.7,-0.3,nt
CCOC(=O)C(C)Oc1cccc2c(=O)n(CC(=O)Nc3cccc(OC)c3)ccc12 (configuration not stated),2.5,-4.7,112.8,3.8,nt
CCOC(=O)c1cnc2cc(Cl)c(OC)cc2c1NCC1CCCO1 (configuration not stated),nt,nt,nt,20.2*,5.6
Cc1nn(Cc2ccc(C(=O)Nc3nccs3)cc2)c(C)c1Cl,1.8,11.0,128.8,21.8*,3.4
O=C1C(=O)c2c(C(=O)c3ccccc3)coc2-c2ccccc21,-4.8,-3.9,86.0,31.9*,20.2*
SMILES,ERb SRC1 inh,ERa coact inh,ERa SRC1 pot,FAK inh,FAK inh conf
CCOC(=O)c1sc(NC(=O)CSc2nc3c(c(-c4ccc(OC)cc4)c2C#N)CCCC3)c(C#N)c1C,8.1,13.2,138.0,0.6,nt
Oc1cccc(Nc2ncnc3ccccc23)c1,13.4,-3.1,101.3,22.6*,7.2
O=C(COC(=O)c1ccccc1Nc1cccc(C(F)(F)F)c1)NCc1ccco1,49.7,43.7,78.1,11.1,nt
Cc1ccccc1C(=O)Nc1cccc(C#N)c1,16.2,19.2,105.4,-0.9,nt
COCCOC(=O)c1c(C)oc2ccc(NS(=O)(=O)c3ccccc3)cc12,0.4,0.0,105.7,1.7,nt
COc1ccc2c3c(cccc13)NN=C2C,99.3*[fluorescence artefact?],98.4*[fluorescence artefact?],-3.1,84.1*,14.8
CN(C)c1ccc(-n2cc3c(=O)n(C)c(=O)n(C)c3c2)cc1,-10.2,0.5,82.8,27.2*,8.4
CCOC(=O)c1sc(C)c2c1NC1(CCCCCC1)NC2=O,-6.7,-2.9,161.3,68.3*,1.0
C=CCn1c(SCC(=O)c2ccc(O)c(O)c2)nnc1-c1ccccc1OC,48.1,9.6,94.0,5.3,nt
CC(C)(C)N1C(=O)Cc2c1nc(N)c1c(N)nc(N3CCCCC3CO)c(C#N)c21 (configuration not stated),20.4,3.8,108.6,55.9*,0.4
O=C(N/N=C/c1cccs1)c1cc(-c2ccc3ccccc3c2)n[nH]1,nt,nt,nt,19.6*,2.2
O=S(=O)(NCCc1ccncc1)c1cc(Br)ccc1F,-5.5,-4.3,100.2,-2.1,nt
Cc1nn(-c2ccccc2)c(Cl)c1/C=N/Nc1ccc(S(=O)(=O)Nc2ccccc2C(=O)O)cc1[N+](=O)[O-],64.0*,89.2*,23.1,19.0*,5.4
COCC(C)n1c(SCC(=O)NC(=O)Nc2ccc3c(c2)OCCO3)nc2ccccc2c1=O (configuration not stated),nt,nt,nt,2.6,nt
CCn1c(=O)c2cc(C(=O)NCc3cccs3)sc2c2ccccc21,10.7,18.2,190.5,nt,nt
Cc1ccc2cc(C#N)c(SCC(=O)N3CCCc4ccccc43)nc2c1C,nt,nt,nt,-4.6,nt
O=C(Cn1c(=O)oc2cc(S(=O)(=O)N3CCCCCC3)ccc21)NC1CCCCCCC1,24.5,36.0,201.7*,21.5*,6.0
O=C(N/N=C/C=C/c1ccc([N+](=O)[O-])cc1)c1cccs1,nt,nt,nt,55.9*,21.4*
CC(C)Nc1nc(SCC(=O)Nc2ccccc2)nc(N2CCOCC2)n1,12.7,9.6,78.9,4.6,nt
Cc1nc2c(cnn2-c2ccc(Cl)cc2)c(=O)n1-c1ccc2c(c1)OCCO2,-11.4,1.9,113.8,nt,nt
O=C(CCn1nc(-c2ccccc2)ccc1=O)N1CCN(c2ccccn2)CC1,6.7,9.9,89.9,nt,nt
O=C(N/N=C1/C(=O)c2cccc3cccc1c23)c1ccc(Cl)cc1,nt,nt,nt,92.2*,87.0*
CN1CCc2nc3sc(C(=O)C45CC6CC(CC(C6)C4)C5)c(N)c3cc2C1,nt,nt,nt,51.0*,34.1*
COc1cc(/C=N/NC(=O)c2cncc(Br)c2)ccc1OC(=O)c1ccc2c(c1)OCO2,nt,nt,nt,2.9,nt
COCCN(Cc1ccccc1)P(=O)(O)c1ccccc1OCC(=O)O,-1.4,1.1,262.1*[fluorescence artefact?],62.1*,51.6*
SMILES,ERb SRC1 inh,ERa coact inh,ERa SRC1 pot,FAK inh,FAK inh conf
COc1ccc(C(=O)Nc2nc3ccc4nc(C)sc4c3s2)cc1,40.7,45.9,109.3,27.0*,37.8*
COc1ccc2nc3oc(C(=O)NCc4cccs4)cc3cc2c1,nt,nt,nt,31.9*,9.9
CC(C)C(=O)c1cn(CC(=O)NCC2CCCO2)c2ccccc12 (configuration not stated),-3.2,-4.2,112.5,4.1,nt
CCCSC1=N/C(=C\C=C\c2ccco2)C(=O)S1,63.0*,74.6*[fluorescence artefact?],62.0,24.5*,4.5
COc1ccc(-c2nnc(SC(C)C(=O)Nc3nccs3)n2-c2ccccc2)cc1OC (configuration not stated),-4.3,9.7,97.8,49.2*,-1.7
CC(C)=CC1C(C(=O)Nc2ccc(Br)cn2)C1(C)C (configuration not stated),6.5,7.4,96.3,26.8*,8.4
COc1ccccc1CNC(=O)COC(=O)c1cc(-c2ccco2)nc2ccccc12,nt,nt,nt,44.5*,23.6*
CC(C)(C)c1cc(C(c2cccnc2)N2CCN(CCO)CC2)cc(C(C)(C)C)c1O (configuration not stated),15.1,15.3,61.6,-1.2,nt

# Compound activity (PubChem)
